The text below walks through data of the supplement of paper PMC10105736.

A number with no mark means an inactive call.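 Rule for the calls: active = MAPPIT score above the 99th percentile of random reference set scores in the same batch; inactive = at or below it.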

Common to all, as to test: MAPPIT interaction score (arbitrary units); higher = stronger binary interaction signal, active = hit call of the paper
Test [1] deals with CG15347. The settings on record: MAPPIT configuration: N-C; pair source set: screen_3.
The target in test [2] is CG15369. The settings on record: MAPPIT configuration: N-N; pair source set: Finley_Y2H.
Test [3] deals with CG32548. The settings on record: MAPPIT configuration: N-N; pair source set: Finley_Y2H.
For test [4], the target named is CG15443. The settings on record: MAPPIT configuration: N-N; pair source set: Curagen_low_conf.
The target of test [5] is Gs1. As to conditions: MAPPIT configuration: N-N; pair source set: DPIM.
In test [6] the target is Mpp6. The settings on record: MAPPIT configuration: N-N; pair source set: DPIM.
The target in test [7] is CG15449. The settings on record: MAPPIT configuration: N-N; pair source set: Finley_Y2H.
For test [8], the target named is CG5946. As to conditions: MAPPIT configuration: N-N; pair source set: Finley_Y2H.
Test [9] concerns the target PHDP. As to conditions: MAPPIT configuration: N-N; pair source set: Finley_Y2H.
In test [10] the target is Prim2. The settings on record: MAPPIT configuration: N-N; pair source set: Finley_Y2H.
For test [11], the target named is CG1532. The settings on record: MAPPIT configuration: N-N; pair source set: Finley_Y2H.
Test [12] concerns the target CG7560. As to conditions: MAPPIT configuration: N-N; pair source set: Finley_Y2H.
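Note: HEK293T cells with Epo stimulation, STAT-responsive firefly luciferase reporter, fold induction versus unstimulated cells divided by the larger fold induction of two negative controls lacking either bait or prey.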

B1: Nep3 (protein)
chain: MTRYKQTEFTEDDSSSIGGIQLNEATGHTGMQIRYHTARATWNWRSRNKTEKWLLITTFVMAITIFTLLIVLFTDGGSSDATKHVLHVQPHQKDCPSGNELPCLNKHCIFASSEILKSIDVTVDPCDDFYGYSCNQWIKNNPIPEGKSTWGTFGKLEQMNQLIIRNVLEKPAKSFKSDAERKAKVYYESCLDADEHMEKLGAKPMNDLLLQIGGWNVTKSGYNVANWTMGHTLKILHNKYNFNCLFGWAIGEDDKNSSRHVIQIDQGGLTLPTADYYNNKTDNHRKVLNEYIEYMTKVCVLLGANESDARAQMIGVINFEKKLANITIPLEDRRNEEAMYHPMQLRQLSKLAPFLNWTDHFDNAMQMVGRRVTDDEVVVVYAPDFLKNLSDIILKMEQTEEGKITLNNYLVWQAVRTLTSCLSKPFRDAYKGVRKALMGSDGGEEIWRYCVSDTNNVVGFAVGAIFVRQAFHGESKPAAEQMIAEIREAFKMNLQNLTWVDKQTREKAIEKANQISDMIGFPDYILDPVELDKKYAELNITPNAYFENNIQVAIYNLKSNLKRLDQPVNKTNWGMTPQTVNAYYTPTKNQIVFPAGILQTPFFDINNPKSLNFGAMGVVMGHELTHAFDDQGREYDKFGNINRWWDSKSIERFNEKSECIARQYSGYKMNGRTLNGKQTLGENIADNGGLKAAYHAYQRTKSDRDVDILKLPGLNLTHSQLFFVSFAQVWCSSTTDETNLLQMEKDPHSPSQFRVIGTLSNMKEFAEVFQCKPGKRMNPTEKCEVW
Regarding B1, in test [1], the MAPPIT interaction score was -1.12.

B2: Gel (protein)
chain: MDASGAATMAVLSSLLVFLALSSSLCSAGTLNARPAFPVQSGEIQPSGQNSKQAARRVMHPSFANAGRTPGLEIWRIENFEPVIYPKTNYGKFYTGDSFIVLNTIENKKDKKLSWDVHFWLGLETSTDEAGAAAILTVQLDDLLNGGPVQHREVQDHESQLFLSYFKNGIRYEQGGVGTGFKHVETNAQGETRLFQVKGKRNVRVRQVNLSVSSMNTGDCFILDAGSDIYVYVGSQAKRVEKLKAISAANQIRDQDHNGRARVQIVDDFSTDADKQHFFDVLGSGSADQVPDESTADEDSAFERTDAAAVSLYKVSDASGKLKVDIIGQKPLTQAMLDTRECFILDTGSGIFVWVGKGATQKEKTDAMAKAQEFLRTKKYPAWTQIHRIVEGSESAPFKQYFDTWRDAGMSHSRLIRSALGIGSDELLNDDEIDSVVTQLKKSGGRAFGFMPDHGQNVIETITQYVAKPGSDEIVVSTVPFDEKLPLLGFASYVLTYNYEANNGDTGSLTYVWHGVKASAAARKRAFEEGLVGSKDGLLVQTNQGHEPRHFYKIFKGKLLTSFTALPVTAQLFRIRGTVESDVHASEVAADSSSLASSDAFVLHSGKSHKIYIWNGLGASAFEKQAAVDRFSDYWDDVELEQVEEGAEPDEFWEELNGEGQYDRSLGDDGAPLLESRLFHCHLSSGGFLKVEEVAQYEQEDLDSDDIMLLDAGDEIYLWVGYGVSEEENGKLLDTAKLYFNLEPTARSFDTVSIIRVPQGKEPRVFKRMFPNWDDNYWQNQPSYEDMKQLVIDANNEV
Consider B2, for which the MAPPIT interaction score in test [2] was 0.935; in test [3], 0.0886.

B3: eEF5 (protein)
chain: MAELDDQFETTDSGASTTYPMQCSALRKNGFVMLKSRPCKIVEMSTSKTGKHGHAKVHMVGIDIFSNKKYEDICPSTHNMDVPNVKREDLQLIAISDDSFLTLMTESGDLREDLKVPEGELGEQLRLDFDSGKDLLCTVLKACGEECVIAIKTNTALDK
With B3, the MAPPIT interaction score in test [4] was 0.896; in [5], 0.522; in test [6] it was -0.193.

B4: RhoGAP68F (protein)
chain: MDAHSRFAPRLPGPAINPIVDNSDEPQPSLSDLHDFEPKLEFDDTELLAPSPLEKDVMVGDFVLAEDPELEPEEDVNPLEDDFEDQLREQSENFQTPRNKCDFLGTDKQGRHIFGIYASRFPEKSQLEGFVREIIKEIEPFVENDYILVYFHQGLKEDNKPSAQFLWNSYKELDRNFRKNLKTLYVVHPTWFIRVIWNFFSPFISDKFRKKLVYISSLDELRQALGLNKLKLPDNICDLDDKLNPSRKPSTPPPSSNINASRQQQHKMATTHQFGVPLKFIVMNSPCLNSIPPIVRKCVDSLSITGVIDTEGIFRRSGNHSEIMALKERVNRGEDVDLKSVNVHVIAGLLKSFLRDLAEPLLTFELYEDVTGFLDWPKEERSRNVTQLIREKLPEENYELFKYIVEFLVRVMDCEDLNKMTSSNLAIVFGPNFLWSRSTSTSLEEIAPINAFVDFVLQNHKDIYLIDVNQRTVSVD
As for B4, the MAPPIT interaction score was 0.0825 in [7], 0.206 in [8], 0.248 in test [9] and 3.38 (active) in [10].

B5: sel (protein)
chain: MLTKALILFGLLALAQGYSFTSREVKCHVCKAVVTELEEAIAKEDPHKMADVSGFRLDAQGNSISKKVRLVKSEMFLTELMEKICEKMDDYLKATYKSNGKFTLLKMIINGQMNPDSSLVDFVQDGDLNKSLGHFCNEVLEDNDEIFVKAFQAEELGNDLDIKICSEQASYCDESPVQEEYDFDGKEEL
Turning to B5, the MAPPIT interaction score is -0.121 in [11] and 0.327 in test [12].

B6: aph-1 (protein)
chain: MTLPEFFGCTFIAFGPPFALFVFTIANDPVRIIILIAAAFFWLLSLLISSLWYALIPLKEFLAFGVVFSVCFQEAFRYIIYRILRSTEQGLHAVAEDTRVTDNKHILAYVSGLGFGIISGMFALVNVLADMSGPGTMGLKGGTELFFVTSAAQALSIILLHTFWSVIFFNAFDTNNYIHIGYVVFSHLFVSLITLLNANELYTTTLLINYLVTILTGVLAFRVAGGTSRSFRKFITCQ
Regarding B6, the MAPPIT interaction score in test [1] was 3.73.
